From the supplement of paper PMC8728848
This is one part of a sample in which the strongest signals are shown more often than they occur.

Legend:
Experiment in all cases: glycan array binding signal (z-score within array); higher = stronger binding
[1] = target: Gal(b1-4)GlcNAc(b1-2)Man(a1-6)[GlcNAc(b1-2)Man(a1-3)]Man(b1-4)GlcNAc(b1-4)[Fuc(a1-6)]GlcNAc; conditions: glycan notation: IUPAC condensed, linker removed
In short: (§1)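 Columns mapping to the same glycan were averaged after glycan names were converted to IUPAC-condensed notation. The data come from 3228 arrays in the Consortium for Functional Glycomics database, limited to those with an available protein sequence. Binding is reported as a within-array Z-score averaged across arrays of one protein sequence and across linkers.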

[2] = target: Gal(b1-4)GlcNAc(b1-2)[Gal(b1-4)GlcNAc(b1-4)]Man(a1-3)[Gal(b1-4)GlcNAc(b1-2)[Gal(b1-4)GlcNAc(b1-6)]Man(a1-6)]Man(b1-4)GlcNAc(b1-4)GlcNAc; conditions: glycan notation: IUPAC condensed, linker removed; mutation: D151N
In short: as §1

[3] = target: GlcNAc(b1-2)Man(a1-3)[GlcNAc(b1-2)Man(a1-6)]Man(b1-4)GlcNAc(b1-4)GlcNAc; conditions: glycan notation: IUPAC condensed, linker removed; mutation: D151N
In short: as §1

[4] = target: GlcNAc(b1-2)[GlcNAc(b1-4)]Man(a1-3)[GlcNAc(b1-2)Man(a1-6)][GlcNAc(b1-4)]Man(b1-4)GlcNAc(b1-4)GlcNAc; conditions: glycan notation: IUPAC condensed, linker removed; mutation: D151N
In short: as §1

[5] = target: HexA(a1-3)GalNAc4S(b1-4)GlcA(b1-3)GalNAc4S(b1-4)GlcA(b1-3)GalNAc4S(b1-4)GlcA(b1-3)GalNAc4S(b1-4)GlcA(b1-3)GalNAc4S(b1-4)GlcA(b1-3)GalNAc4S(b1-4)GlcA(b1-3)GalNAc4S(b1-4)GlcA(b1-3)GalNAc4S; conditions: glycan notation: IUPAC condensed, linker removed; mutation: D151N
In short: as §1

[6] = target: Gal(b1-4)GlcNAc(b1-2)Man(a1-6)[Man(a1-3)]Man(b1-4)GlcNAc(b1-4)GlcNAc; conditions: glycan notation: IUPAC condensed, linker removed; mutation: Y104F
In short: as §1

[7] = target: Gal(b1-4)GlcNAc(b1-2)[Gal(b1-4)GlcNAc(b1-4)]Man(a1-3)[Fuc(a1-3)[Gal(b1-4)]GlcNAc(b1-2)Man(a1-6)]Man(b1-4)GlcNAc(b1-4)GlcNAc; conditions: glycan notation: IUPAC condensed, linker removed; mutation: Y104F
In short: as §1

[8] = target: Glc(b1-3)Glc(b1-3)Glc(b1-3)Glc(b1-3)Glc(b1-3)Glc; conditions: glycan notation: IUPAC condensed, linker removed; mutation: Y104F
In short: as §1

[9] = target: Man(a1-3)Man(b1-4)GlcNAc; conditions: glycan notation: IUPAC condensed, linker removed; mutation: Y104F
In short: as §1

[10] = target: Xyl(b1-2)[Man(a1-3)][Man(a1-6)]Man(b1-4)GlcNAc(b1-4)GlcNAc; conditions: glycan notation: IUPAC condensed, linker removed; mutation: Y104F
In short: as §1

[11] = target: Gal(a1-3)GalNAc; conditions: glycan notation: IUPAC condensed, linker removed
In short: as §1

[12] = target: Gal(a1-4)Gal(b1-4)Glc; conditions: glycan notation: IUPAC condensed, linker removed
In short: as §1

[13] = target: Gal(b1-3)GalNAc(b1-4)Gal(b1-4)Glc; conditions: glycan notation: IUPAC condensed, linker removed
In short: as §1

[14] = target: Gal(b1-4)GalNAc(a1-3)[Fuc(a1-2)]Gal(b1-4)GlcNAc; conditions: glycan notation: IUPAC condensed, linker removed
In short: as §1

[15] = target: Gal(b1-4)GlcNAc(b1-3)[Gal(b1-4)GlcNAc(b1-6)]GalNAc; conditions: glycan notation: IUPAC condensed, linker removed
In short: as §1

[16] = target: Gal3S(b1-3)[Fuc(a1-4)]GlcNAc; conditions: glycan notation: IUPAC condensed, linker removed
In short: as §1

[17] = target: Gal6S(b1-4)Glc6S; conditions: glycan notation: IUPAC condensed, linker removed
In short: as §1

[18] = target: Glc(a1-4)Glc; conditions: glycan notation: IUPAC condensed, linker removed
In short: as §1

[19] = target: GlcNAc(b1-2)Gal(b1-3)GalNAc; conditions: glycan notation: IUPAC condensed, linker removed
In short: as §1

[20] = target: Neu5Ac(a2-3)[GalNAc(b1-4)]Gal(b1-4)Glc; conditions: glycan notation: IUPAC condensed, linker removed
In short: as §1

[21] = target: Neu5Ac(a2-6)Gal(b1-4)GlcNAc(b1-3)Gal(b1-4)[Fuc(a1-3)]GlcNAc(b1-3)Gal(b1-4)[Fuc(a1-3)]GlcNAc; conditions: glycan notation: IUPAC condensed, linker removed
In short: as §1

[22] = target: Neu5Ac(a2-8)Neu5Ac(a2-8)Neu5Ac(a2-3)Gal(b1-4)Glc; conditions: glycan notation: IUPAC condensed, linker removed
In short: as §1

[23] = target: Neu5Gc(a2-3)Gal(b1-3)GlcNAc; conditions: glycan notation: IUPAC condensed, linker removed
In short: as §1

[24] = target: Neu5Gc(a2-3)Gal(b1-4)[Fuc(a1-3)]GlcNAc; conditions: glycan notation: IUPAC condensed, linker removed
In short: as §1

[25] = target: Glc(a1-2)Glc; conditions: glycan notation: IUPAC condensed, linker removed
In short: as §1

[26] = target: Glc(a1-6)Glc(a1-6)Glc(a1-6)Glc(a1-6)Glc(a1-6)Glc; conditions: glycan notation: IUPAC condensed, linker removed
In short: as §1

[27] = target: Glc(b1-2)Glc(b1-2)Glc; conditions: glycan notation: IUPAC condensed, linker removed
In short: as §1

[28] = target: Glc(b1-2)Glc(b1-2)Glc(b1-2)Glc(b1-2)Glc(b1-2)Glc(b1-2)Glc(b1-2)Glc(b1-2)Glc; conditions: glycan notation: IUPAC condensed, linker removed
In short: as §1

[29] = target: Glc(b1-3)Glc(b1-3)Glc(b1-3)Glc(b1-3)Glc(b1-3)Glc(b1-3)[Glc(b1-6)]Glc(b1-3)Glc(b1-3)Glc; conditions: glycan notation: IUPAC condensed, linker removed
In short: as §1

[30] = target: Glc(b1-4)Glc(b1-4)Glc(b1-3)Glc(b1-4)Glc(b1-4)Glc(b1-3)Glc; conditions: glycan notation: IUPAC condensed, linker removed
In short: as §1

[31] = target: Glc(b1-6)Glc(b1-6)Glc; conditions: glycan notation: IUPAC condensed, linker removed
In short: as §1

[32] = target: Man(b1-4)Man(b1-4)Man(b1-4)Man(b1-4)Man; conditions: glycan notation: IUPAC condensed, linker removed
In short: as §1

B1: ZG16p (Homo sapiens), O60844 (protein)
chain: ARSSSYSGEYGGGGGKRFSHSGNQLDGPITALRVRVNTYYIVGLQVRYGKVWSDYVGGRNGDLEEIFLHPGESVIQVSGKYKWYLKKLLFVTDKGRYLSFGKDSGTSFNAVPLHPNTVLRFISGRSGSLINAIGLHWDVYPSSCSRC
glycan array binding signal (z-score) ([1]; mutation: D151N): -0.565 | glycan array binding signal (z-score) [2]: -0.44 | glycan array binding signal (z-score) [3]: -0.565 | glycan array binding signal (z-score) [4]: -0.565 | glycan array binding signal (z-score) [5]: 5.03

B2: ZG16p (Homo sapiens), O60844 (protein)
chain: ARSSSYSGEYGGGGGKRFSHSGNQLDGPITALRVRVNTYYIVGLQVRYGKVWSDYVGGRNGDLEEIFLHPGESVIQVSGKYKWFLKKLLFVTDKGRYLSFGKDSGTSFNAVPLHPNTVLRFISGRSGSLIDAIGLHWDVYPSSCSRC
glycan array binding signal (z-score) ([1]; mutation: Y104F): -0.485 | glycan array binding signal (z-score) [6]: -0.485 | glycan array binding signal (z-score) [7]: -0.485 | glycan array binding signal (z-score) [8]: 2.84 | glycan array binding signal (z-score) [9]: 0.015 | glycan array binding signal (z-score) [10]: -0.331

B3: IRp60B (Homo sapiens), Q9UGN4-3 (protein)
chain: MWLPWALLLLWVPAGDHSELSQNPKQAATQSELHYANLELLMWPLQEKPAPPREVEVEYSTVASPREELHYASVVFDSNTNRIAAQRPREEEPDSDYSVIRKT
glycan array binding signal (z-score) [11]: 0.074 | glycan array binding signal (z-score) [12]: 5.38 | glycan array binding signal (z-score) [13]: 2.68 | glycan array binding signal (z-score) [14]: -0.378 | glycan array binding signal (z-score) [15]: 4.42 | glycan array binding signal (z-score) [16]: 4.5 | glycan array binding signal (z-score) [17]: -0.421 | glycan array binding signal (z-score) [18]: -0.26 | glycan array binding signal (z-score) [19]: -0.44 | glycan array binding signal (z-score) [20]: -0.323 | glycan array binding signal (z-score) [21]: 1.2 | glycan array binding signal (z-score) [22]: 1.18 | glycan array binding signal (z-score) [23]: -0.475 | glycan array binding signal (z-score) [24]: -0.107

B4: Cel5A (Clostridium thermocellum), P16218 (protein)
chain: AVGEKMLDDFEGVLNWGSYSGEGAKVSTKIVSGKTGNGMEVSYTGTTDGYWGTVYSLPDGDWSKWLKISFDIKSVDGSANEIRFMIAEKSINGVGDGEHWVYSITPDSSWKTIEIPFSSFRRRLDYQPPGQDMSGTLDLDNIDSIHFMYANNKSGKFVVDNIKLIGATSDPTPSIKHGDLNFDNAVNSTDLLMLKRYILKSLELGTSEQEEKFKKAADLNRDNKVDSTDLTILKRYLLKAISEIPI
glycan array binding signal (z-score) [25]: -0.143 | glycan array binding signal (z-score) [26]: -0.143 | glycan array binding signal (z-score) [27]: -0.143 | glycan array binding signal (z-score) [28]: -0.143 | glycan array binding signal (z-score) [29]: 0.047 | glycan array binding signal (z-score) [30]: 4.62 | glycan array binding signal (z-score) [31]: -0.143 | glycan array binding signal (z-score) [32]: 0.04
